For 5 compounds, composite z-score and z-score results are on record in PubChem BioAssay.

Experiment [1] is described as follows: compounds binding Alexa647 anti-His antibody – biochemical, small-molecule microarray, 635 nm fluorescence, artefact control for SMM control protein annotation, primary screen (AID 1128).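 Further: score merges feature fluorescence with signal-to-noise for each printed compound spot.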 The settings on record: higher = more signal.
Experiment [2] deals with Human papillomavirus type 1a E7 protein (residues 1-88). Description: HPV1a E7 small-molecule binders, primary screen, biochemical, small-molecule microarray, residues 1-88, 635 nm (AID 1129). The note with it: small-molecule microarray binding, fluorescence 635 nm; higher = more signal.
The target in experiment [3] is Focal adhesion kinase 1 (Homo sapiens) (UniProt Q05397). Description: PTK2 protein binding on printed compound slides – biochemical, small-molecule microarray, 635/667 nm fluorescence, BSA, DTT, primary screen (AID 1130).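 Further: composite of spot emission at 667 nm and signal to noise over triplicate slides.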 The settings on record: 635 nm fluorescence, higher = more signal.
The subject of experiment [4] is Fibrinogen (Alexa647-labelled). Description: Alexa647-fibrinogen binding to printed small molecules – biochemical, small-molecule microarray, 635/667 nm fluorescence, artefact control for SMM control-protein annotation, profiling panel (AID 1131).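 Further: z-score merges 667 nm fluorescence with per-spot signal-to-noise over triplicate slides.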 The settings on record: fibrinogen-A647 binding fluorescence, higher = more signal.
For experiment [5], the target named is Follistatin (Homo sapiens) (UniProt P19883). Description: FST protein binding to printed compounds – biochemical, small-molecule microarray, 635/667 nm fluorescence, primary screen (AID 1132). The note with it: 635 nm fluorescence, higher = more signal.
Experiment [6] has as its target Fibroblast growth factor 2 (Homo sapiens) (UniProt P09038). Description: basic fibroblast growth factor binding to printed compounds – biochemical, small-molecule microarray, 635/667 nm fluorescence, primary screen (AID 1133). The note with it: FGF2, fluorescence 635/667, higher = more signal.
A short description of experiment [7]: JC-1 mitochondrial potential readout, lung cancer cells – cell-based, A549, JC-1 fluorescence, basal, 24 h, 100 nL, profiling panel (AID 1138).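 Further: A549 lung adenocarcinoma cells under basal conditions with no added stimulus; test concentration not given here.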 The settings on record: higher = more signal.
Experiment [8] has as its system Lefty1. Description: Lefty1 protein binding to printed compounds – biochemical, small-molecule microarray, 635/667 nm fluorescence, primary screen (AID 1139). The settings on record: fluorescence 635/667, higher = more signal.
Experiment [9] concerns wheat germ agglutinin (Triticum aestivum), Alexa647-labelled. Briefly: Alexa647-WGA lectin binding to printed small molecules – biochemical, small-molecule microarray, 635/667 nm fluorescence, artefact control for SMM control-protein annotation, profiling panel (AID 1140).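 Further: score merges 667 nm feature emission with signal to noise over triplicate slides.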 The note with it: WGA-A647 binding, 635 nm fluorescence, higher = more signal.
Experiment [10] deals with Luciferin 4-monooxygenase (Photinus pyralis) (UniProt P08659). Briefly: inhibition of purified Photinus pyralis luciferase – biochemical, luminescence, purified enzyme, 2006 set, primary screen (AID 1141).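 Further: cell-free assay with purified firefly luciferase at 100 ng per well in PBS; test concentration not given here.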 The note with it: purified firefly luciferase, SteadyGlo luminescence, 30 min; higher = more signal, called active from +8 up or from −8 down.
Experiment [11] has as its system Wnt5a (protein binding on small-molecule microarray). Description: small molecules binding Wnt5a protein – biophysical, small-molecule microarray, 635/667 nm fluorescence, primary screen (AID 1142).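 Further: fluorescence read at 667 nm with signal to noise per printed feature.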 The note with it: 635 nm fluorescence, higher = more signal.
A short description of experiment [12]: ATP-based viability of Huh7 replicon cells – cell-based, CellTiter-Glo luminescence, basal, 48 h, cytotoxicity control for HCV replication inhibitor project, primary screen (AID 1143).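 Further: Huh7 hepatoma cells carrying a hepatitis C replication reporter with no stimulus; test concentration not given here.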 The note with it: higher = more signal, called active from +8 up or from −8 down. Background: Replicon systems follow genome replication, usually without infectious particles.
Experiment [13] can be described thus: Pseudomonas biofilm growth suppression – PAO1 strain, BacTiter-Glo luminescence, LB-PBS, primary screen (AID 1144). The note with it: P. aeruginosa PAO1 biofilm, 12 h, higher = more signal.
A short description of experiment [14]: basal CRE-LacZ reporter activity in PC12 – cell-based, unstimulated, primary screen (AID 1145). The note with it: no forskolin, luminescence, 4.5 h, higher = more signal, called active from +8 up or from −8 down.
Experiment [15] in a line: forskolin-driven CRE-LacZ activity in PC12 – cell-based, CRE-LacZ reporter, forskolin-stimulated, primary screen (AID 1146).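 Further: PC12 cells with 6xCRE LacZ reporter stimulated by forskolin 10 µM; beta-galactosidase reporter signal reflecting CREB driven transcription.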 The settings on record: luminescence, 4.5 h, higher = more signal, called active from +8 up or from −8 down.
For experiment [16], the target named is Streptavidin (Streptomyces avidinii) (UniProt P22629). Description: compounds binding control protein streptavidin – biophysical, small-molecule microarray, 635/667 nm fluorescence, artefact control for SMM compound annotation, primary screen (AID 1147).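 Further: signal reflects streptavidin binding to arrayed compounds as a control protein.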 The note with it: higher = more signal.
Experiment [17] in a line: probe aInhba binding on compound microarray – biochemical, small-molecule microarray, 635/667 nm fluorescence, primary screen (AID 1148).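 Further: score merges 667nm spot fluorescence with signal-to-noise for antibody binding to printed compounds.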 The settings on record: higher = more signal.
Experiment [18] addresses Torsin-1A (Homo sapiens) (UniProt O14656). Description: TOR1A wild-type binding on microarray – cell lysate, small-molecule microarray, lysate, 635/667 nm, primary screen (AID 1149). The note with it: COS7 hTOR1A-WT lysate, 635 nm fluorescence, higher = more signal.
Experiment [19] shares this target. Description: torsin A mutant lysate binding on microarrays – cell lysate, small-molecule microarray, COS7 lysate, 635/667 nm fluorescence, primary screen (AID 1150).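 Further: score pools 667 nm emission and signal to noise measuring lysate protein binding.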 The note with it: COS7 hTOR1A mutant lysate, 635 nm fluorescence, higher = more signal.
The test system of experiment [20] is Sonic hedgehog protein (Shh). Briefly: Sonic hedgehog microarray binding compounds – biochemical, small-molecule microarray, 635/667 nm fluorescence, primary screen (AID 1151).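 Further: Shh protein binding to compounds spotted on small-molecule microarray slides; score combines spot fluorescence intensity with signal-to-noise across triplicate slides.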 The settings on record: 635 nm fluorescence, higher = more signal.

Active and inactive are the calls of the source. Unless noted, how the calls were made is not given here.

Follistatin (Homo sapiens), sequence (P19883 whole entry, looked up): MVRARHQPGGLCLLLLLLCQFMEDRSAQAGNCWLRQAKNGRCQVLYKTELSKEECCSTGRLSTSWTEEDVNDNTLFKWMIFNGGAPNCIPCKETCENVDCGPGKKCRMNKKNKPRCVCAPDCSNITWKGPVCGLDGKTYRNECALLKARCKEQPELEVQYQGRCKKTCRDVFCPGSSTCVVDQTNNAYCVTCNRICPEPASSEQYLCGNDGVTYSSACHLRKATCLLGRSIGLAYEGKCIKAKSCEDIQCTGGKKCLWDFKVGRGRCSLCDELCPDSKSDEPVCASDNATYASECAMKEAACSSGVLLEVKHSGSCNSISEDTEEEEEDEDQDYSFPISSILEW
Focal adhesion kinase 1 (Homo sapiens), sequence (Q05397 whole entry, looked up): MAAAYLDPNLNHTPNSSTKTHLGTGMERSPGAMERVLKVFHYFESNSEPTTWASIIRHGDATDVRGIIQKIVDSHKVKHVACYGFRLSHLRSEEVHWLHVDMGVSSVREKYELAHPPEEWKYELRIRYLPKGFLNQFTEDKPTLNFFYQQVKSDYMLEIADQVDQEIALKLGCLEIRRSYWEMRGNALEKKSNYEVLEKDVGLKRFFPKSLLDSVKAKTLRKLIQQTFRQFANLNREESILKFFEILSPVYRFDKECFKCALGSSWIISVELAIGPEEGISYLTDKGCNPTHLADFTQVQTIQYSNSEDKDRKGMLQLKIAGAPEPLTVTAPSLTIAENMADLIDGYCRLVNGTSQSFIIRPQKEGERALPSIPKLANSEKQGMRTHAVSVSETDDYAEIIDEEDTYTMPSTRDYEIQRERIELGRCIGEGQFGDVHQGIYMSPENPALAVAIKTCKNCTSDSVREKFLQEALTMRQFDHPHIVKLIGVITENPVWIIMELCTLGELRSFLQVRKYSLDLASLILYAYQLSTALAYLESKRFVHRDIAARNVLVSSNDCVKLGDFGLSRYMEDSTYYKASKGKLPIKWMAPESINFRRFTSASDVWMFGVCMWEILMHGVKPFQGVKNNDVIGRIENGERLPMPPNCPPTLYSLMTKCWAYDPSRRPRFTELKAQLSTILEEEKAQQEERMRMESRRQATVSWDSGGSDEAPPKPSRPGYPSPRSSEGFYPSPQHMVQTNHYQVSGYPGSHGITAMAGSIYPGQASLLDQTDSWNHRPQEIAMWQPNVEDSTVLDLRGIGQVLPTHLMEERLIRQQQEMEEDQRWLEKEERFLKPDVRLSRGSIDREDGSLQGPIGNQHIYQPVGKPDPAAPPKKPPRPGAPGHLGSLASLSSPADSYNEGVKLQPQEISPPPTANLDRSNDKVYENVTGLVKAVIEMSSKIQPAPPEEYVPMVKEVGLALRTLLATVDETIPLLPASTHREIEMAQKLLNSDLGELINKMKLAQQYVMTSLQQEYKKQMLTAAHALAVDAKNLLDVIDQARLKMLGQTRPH
Streptavidin (Streptomyces avidinii), sequence (P22629 whole entry, looked up): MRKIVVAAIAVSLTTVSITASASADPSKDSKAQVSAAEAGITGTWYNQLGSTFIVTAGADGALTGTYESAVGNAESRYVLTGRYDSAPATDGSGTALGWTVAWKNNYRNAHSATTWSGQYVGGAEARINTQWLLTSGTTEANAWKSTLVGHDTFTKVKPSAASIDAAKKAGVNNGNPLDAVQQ
Torsin-1A (Homo sapiens), sequence (O14656 whole entry, looked up): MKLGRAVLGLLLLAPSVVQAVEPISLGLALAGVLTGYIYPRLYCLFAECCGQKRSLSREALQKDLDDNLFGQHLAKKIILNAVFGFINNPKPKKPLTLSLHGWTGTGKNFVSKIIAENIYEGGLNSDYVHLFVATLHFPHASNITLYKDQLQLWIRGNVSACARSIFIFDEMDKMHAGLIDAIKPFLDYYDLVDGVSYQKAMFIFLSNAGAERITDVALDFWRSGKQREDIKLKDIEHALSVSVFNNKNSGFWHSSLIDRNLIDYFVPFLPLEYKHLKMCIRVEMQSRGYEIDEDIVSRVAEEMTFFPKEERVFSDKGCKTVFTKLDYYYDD
Luciferin 4-monooxygenase (Photinus pyralis), sequence (P08659 whole entry, looked up): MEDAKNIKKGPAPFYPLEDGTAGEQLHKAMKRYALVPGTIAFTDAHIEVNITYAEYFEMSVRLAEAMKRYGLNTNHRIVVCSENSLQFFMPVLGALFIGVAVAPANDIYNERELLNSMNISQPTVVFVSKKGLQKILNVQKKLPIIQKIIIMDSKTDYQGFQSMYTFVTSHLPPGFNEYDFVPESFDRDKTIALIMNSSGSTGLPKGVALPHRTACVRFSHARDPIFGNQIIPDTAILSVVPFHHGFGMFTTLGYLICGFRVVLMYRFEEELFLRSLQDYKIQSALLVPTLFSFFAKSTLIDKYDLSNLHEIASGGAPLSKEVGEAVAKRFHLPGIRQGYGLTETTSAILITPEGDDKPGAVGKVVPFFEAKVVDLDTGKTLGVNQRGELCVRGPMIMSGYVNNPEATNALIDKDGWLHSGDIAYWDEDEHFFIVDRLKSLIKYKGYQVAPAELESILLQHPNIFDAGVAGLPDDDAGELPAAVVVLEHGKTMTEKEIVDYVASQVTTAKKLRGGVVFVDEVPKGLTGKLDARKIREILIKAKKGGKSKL
Fibroblast growth factor 2 (Homo sapiens), sequence (P09038 whole entry, looked up): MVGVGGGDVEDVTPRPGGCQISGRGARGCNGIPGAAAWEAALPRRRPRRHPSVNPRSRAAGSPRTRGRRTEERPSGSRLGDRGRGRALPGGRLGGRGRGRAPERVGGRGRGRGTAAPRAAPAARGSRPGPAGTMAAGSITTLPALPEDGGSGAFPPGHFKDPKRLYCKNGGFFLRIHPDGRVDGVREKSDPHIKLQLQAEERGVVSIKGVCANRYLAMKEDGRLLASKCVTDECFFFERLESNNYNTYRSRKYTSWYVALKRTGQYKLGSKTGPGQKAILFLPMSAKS

Turning to `O=C1C2C=CC(C(O)c3ccc(F)cc3)N(n3cnnc3)C2C(=O)N1Cc1ccccc1` (stereo not given), the composite z-score in [1] is -0.782; in experiment [2], -0.657; in experiment [3] it was -0.284; in experiment [4], -0.48; in experiment [5], -0.524; in experiment [6] it was -0.529. The composite z-score in experiment [8] is -0.881; in experiment [9] it was -0.271; in experiment [11], -0.0707; in experiment [16] it was -0.0183; in experiment [17], 0.0383; in experiment [18], -0.216. The figures for the composite z-score in experiment [19] and in [20] were 0.461 and -0.428, respectively. For the same compound, the z-score was -1.3 in experiment [7]; 1.24 (inactive) in experiment [10]; -3.57 (inactive) in experiment [12]; -0.488 (inactive) in [13]; -0.527 (inactive) in [14]; -0.0197 (inactive) in [15].
Consider `CCCCCCc1nc(C2CC2)cc2c1[Si](C(C)C)(C(C)C)OC2`, for which the composite z-score in experiment [1] is -1.08; in experiment [2], -1.14; in experiment [3] it was -0.295; in experiment [4], 0.691; in experiment [5], -0.706; in experiment [6] it was -0.644. The composite z-score is -0.568 in [8]; -0.222 in experiment [9]; -0.306 in experiment [11]; 0.312 in experiment [16]; -0.261 in experiment [17]; -0.522 in [18]. The values for the composite z-score in experiment [19] and in experiment [20] were -0.751 and -0.694, respectively. Moreover, the z-score was -1.37 in experiment [7]; 0.766 (inactive) in experiment [10]; -2.44 (inactive) in experiment [12]; -0.486 (inactive) in experiment [13]; 1.59 (inactive) in [14]; 0.997 (inactive) in experiment [15].
For `CN1C(=O)C2C=CC(C(O)c3ccc(F)cc3)N(Nc3ccccc3)C2C1=O` (stereo not given), the composite z-score was 2.27 in experiment [1]; 1.14 in experiment [2]; 1.04 in experiment [3]; 0.802 in experiment [4]; 0.576 in experiment [5]; -0.319 in [6]. Besides, the composite z-score is 0.253 in experiment [8]; 0.0088 in experiment [9]; -0.126 in experiment [11]; 0.473 in experiment [16]; 0.203 in experiment [17]; -0.319 in [18]. In addition, the composite z-score in experiment [19] amounted to 0.363; in [20], 0.137. Also, the z-score in experiment [7] is -0.575; in experiment [10], -0.112 (inactive); in experiment [12] it was 0.457 (inactive); in experiment [13], -0.293 (inactive); in experiment [14], 0.0535 (inactive); in [15], 0.754 (inactive).
Regarding `C=C(C)[C@@H]1CC=C(C(O)C2C=CC3C(=O)N(c4ccccc4)C(=O)C3N2Nc2ccccc2F)CC1` (stereo not given in full), the composite z-score stood at 0.282 in experiment [1]; 1.27 in experiment [2]; 1.12 in experiment [3]; 0.987 in [4]; 1.11 in experiment [5]; 0.0538 in experiment [6]. In addition, the composite z-score in [8] came to 0.531; in [9], 1.27; in [11], 0.29; in experiment [16], 1.31; in experiment [17], 0.153; in experiment [18], 0.0552. Further, the values for the composite z-score in experiment [19] and in [20] were 0.77 and 0.27, respectively. The z-score was -0.568 in [7]; -0.809 (inactive) in [10]; 0.581 (inactive) in experiment [12]; -0.887 (inactive) in experiment [13]; 0.24 (inactive) in [14]; 0.493 (inactive) in experiment [15].
In the case of `CC(C)N1C(=O)C[C@@](C(=O)NCCCN(C)C)(c2ccc([N+](=O)[O-])cc2)[C@H]1c1ccc(CO)cc1`, the composite z-score was -0.616 in [1]; -0.605 in experiment [2]; -0.519 in [3]; 0.47 in experiment [4]; 0.316 in experiment [5]; 0.875 in experiment [6]. The composite z-score is -0.0831 in [8]; -0.0539 in [9]; -0.0942 in experiment [11]; -0.36 in experiment [16]; -0.157 in experiment [17]; -0.0639 in experiment [18]. The composite z-score in experiment [19] came to 0.46; in [20], 0.249. The z-score in experiment [7] is -0.488; in experiment [10] it was -0.287 (inactive); in [12], -1.38 (inactive); in experiment [13], 0.574 (inactive); in [14], 0.764 (inactive); in experiment [15] it was 0.0255 (inactive).
